Values joined by “and” are separate entries in the source; they are usually repeats but may differ in a detail not shown here. Identical values can stand only once. Results filed as inconclusive are left out. The source holds several records for some structures; these can differ, active in one and inactive in another. Active and inactive are the calls of the source. Unless noted, calls come from the whole dose curve; as a rule, active = well fitted curve in the direction sought with a large enough effect; inconclusive = small, poorly fitted or top-dose-only effect, or another doubt; inactive = no such curve, though single readings can be large; an effect the other way counts as inactive or inconclusive. Bounds are passed on as bounds.

Test [1] is described as follows: Cell Viability - Jurkat (AID 426;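 active = dose-dependent loss of cell ATP signal giving a full or clear fitted curve, ranked by lower potency value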; note: potency is the fitted concentration of half-maximal effect). The settings on record: qHTS. The essentials: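 Cells of the human T-cell leukemia line Jurkat (E6-1) are seeded at 5000 per well, treated with compound across a concentration range for 40 hours at 37 °C, then lysed with CellTiter-Glo; luminescence reports ATP.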
Background: Quantitative high-throughput screening tests each substance at several concentrations.

The nature of test [2]: Cell Viability - Hek293 (AID 427;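 active = compounds whose dose-response curve shows a full or clear partial loss of cell viability, called from curve shape rather than a numeric limit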;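 note: potency is the fitted concentration of half-maximal effect; cells exposed to compound for 40 hours at 37 °C before reading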). The settings on record: qHTS. In a few lines:
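HEK293 cells in complete medium were exposed to compound for 40 hr at 37 °C, then cellular ATP was read by CellTiter-Glo luminescence. Data were normalized to DMSO (basal) and 100 uM tamoxifen (100% inhibition), and AC50 came from Hill fits.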

A short description of test [3]: Cell Viability - NIH 3T3 (AID 541).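 For activity change, negative = cytotoxicity: plate controls were DMSO alone for no effect and tamoxifen positive control for full effect.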 Note: nearly all actives have a fitted effect of over 25% in size. Note: potency is the fitted concentration of half-maximal effect. The following applies: NIH 3T3 cell viability, qHTS; activity change, negative = cytotoxicity: at 92.2 µM (top of the series). The essentials:
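Cells seeded at 1000/well, rested 5 hr at 37 °C, then dosed and incubated 40 hr at 37 °C. CellTiter-Glo added, 20 min room temperature, luminescence read. AC50 by Hill fit.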

Test [4] is described as follows: Cell Viability - SH-SY5Y (AID 544).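 For viability change, negative = cytotoxic: 0% = DMSO alone and -100% = 100 µM tamoxifen.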 Note: nearly all actives have a fitted effect of over 55% in size. Note: potency is the fitted concentration of half-maximal effect. The following applies: SH-SY5Y neuroblastoma cell viability; viability change, negative = cytotoxic: at 92.2 µM (top of the series). The essentials:
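Cells were plated at 1500 per well and allowed 5 hr at 37 °C. Compounds were added across a concentration range and incubated 40 hr at 37 °C. CellTiter-Glo was added for 20 min at room temperature before luminescence reading.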

For test [5], the target named is Thyroid hormone receptor beta (Homo sapiens) (UniProt P10828). The test can be described thus: qHTS assay for small molecule agonists of thyroid hormone receptor beta signaling (AID 588545; calls by dose curve;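 note: 0% = DMSO only and 100% = 10 nM T3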). The essentials:
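TR-UAS-bla-GripTite HEK 293 cells in medium with 2% charcoal/dextran FBS, 0.1 mM NEAA and 1 mM sodium pyruvate were treated with titrated compounds for 18 hrs at 37 C. Beta-lactamase reporter was read with CCF4 dye (ex 405, em 460/530 nm); EC50 from Hill fits.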

Test [6] has as its target Voltage-gated inwardly rectifying potassium channel KCNH2 (Homo sapiens) (UniProt Q12809). The test can be described thus: qHTS Assay for Small Molecule Inhibitors of the Human hERG Channel Activity (AID 588834).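 Note: U2OS cells transduced with hERG by BacMam; top concentration of the series differs between compounds; % is set by controls: 0 for no effect and ±100 for the full control effect; lower thallium flux fluorescence means stronger hERG block; nearly all actives have a fitted effect of over 50% in size.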 The essentials: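 Cells were infected with hERG-BacMam virus for 4 hrs at room temperature, grown overnight, then seeded at 2000/well. After dye loading and roughly 10 min compound treatment, thallium influx was triggered and fluorescence recorded.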

Test [7] is described as follows: qHTS assay for small molecule activators of the nuclear factor-kappa B (NF-kB) signaling pathway (AID 651749; active = well fitted activation curve with a large enough effect in the signal ratio; the % refers to the signal ratio; note: % of control where 0% means no effect). The settings on record: NF-kB-bla ME-180 cells, beta-lactamase FRET ratio, 16 h; stronger effect = higher value. In a few lines: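 Human ME-180 cervical cells with an NF-kB-bla construct; compounds added via 23 nL pin transfer, DMSO as vehicle; incubation 16 hr. Reporter activity measured by FRET disruption.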

A short description of test [8]: qHTS assay for small molecule disruptors of the mitochondrial membrane potential - 1 hr assay (AID 651754; calls by dose curve; note: nearly all actives have a fitted effect of over 35% in size; note: potency is the fitted concentration of half-maximal effect). The essentials:
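Loss of mitochondrial potential shifts the cationic dye from red mitochondrial aggregates to green cytoplasmic monomers. Cells (HepG2) are treated with compound for 1 hr before a 30 min dye incubation at 37C.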

Test [9] in a line: Cellular Toxicity (caspase-3) BJ (AID 658).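 Note: cells exposed to compound for 16 hours; 0% = DMSO basal and 100% = 10 µM staurosporine.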 The following applies: Potency: caspase-3 activation. The essentials: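 Plated BJ cells (1000/well) rested 5 hr, received compound for 16 hr at 37 °C, then Caspase-Glo 3/7 reagent for 1 hr at room temperature before luminescence reading.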
The target in test [10] is Vitamin D3 receptor (Homo sapiens) (UniProt P11473). Briefly: qHTS assay for small molecule antagonists of vitamin D receptor signaling (AID 588541; calls by dose curve; note: potency is the fitted concentration of half-maximal effect). In a few lines:
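VDR-UAS-bla HEK293T cells (2000/well, 2% charcoal-stripped FBS) were treated with titrated compounds plus 1-alpha,25-dihydroxyvitamin D3 (50 nM or 3 nM final) for 16 h at 37 C. CCF4 beta-lactamase fluorescence was read; Hill fits gave IC50.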

Test [11] shares this target. Briefly: qHTS assay for small molecule agonists of vitamin D receptor signaling (AID 588543; calls by dose curve;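 note: 0% = DMSO basal and 100% = reference agonist control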). The essentials: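 qHTS in agonist mode: compound titrations stimulate a VDR-driven β-lactamase reporter in HEK293T cells over 16 h at 37 °C. Response normalized to 50 nM 1α,25-dihydroxyvitamin D3 = 100%, DMSO = 0%; Hill fitting gives EC50 and maximal response.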
Test [12] addresses Nuclear receptor ROR-gamma (Homo sapiens) (UniProt P51449). The test can be described thus: qHTS assay for small molecule antagonists of the retinoid-related orphan receptor gamma (ROR-gamma) signaling pathway (AID 651802). Note: nearly all actives have a fitted effect of over 60% in size. Note: potency is the fitted concentration of half-maximal effect. In a few lines:
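Steps: cells dispensed; compound or DMSO transferred by pin tool; doxycycline added to induce the ROR response element-driven luciferase; plates held 16hr at 37C; ONE-Glo added and luminescence measured.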

Test [13] can be described thus: qHTS assay for small molecule antagonists of the retinoid-related orphan receptor gamma (ROR-gamma) signaling pathway - cell viability counter screen (AID 720652; active = well fitted curve in the direction sought with a large enough effect in the repeat runs; an effect the other way counts as inactive or inconclusive;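 note: CHO reporter cells with doxycycline-induced ROR-gamma expression; compound exposure lasted 16 hr before ATP read; % is set by controls: 0 for no effect and ±100 for the full control effect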). In a few lines:
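Steps: seed CHO cells bearing TET-inducible ROR and ROR response element-luciferase; rest 5 hr at 37 C; add compound, then doxycycline; incubate 16 hr; add CellTiter-Glo and read luminescence as ATP-based viability.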

Test [14] can be described thus: qHTS assay for small molecule activators of the human pregnane X receptor (PXR) signaling pathway (AID 720659; call rule not given here; note: 0% is about no effect).
Test [15] concerns the target Cytochrome P450 3A4 (Homo sapiens) (UniProt P08684). Briefly: qHTS Assay for Inhibitors and Substrates of Cytochrome P450 3A4 (AID 884). Note: % is set by controls: 0 for no effect and ±100 for the full control effect; nearly all actives have a fitted effect of over 50% in size. The essentials:
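Luminescent readout of luciferin produced by CYP3A4 (20 nM) dealkylation of Luciferin-PPXE, 25 uM (its KM). NADPH-driven reaction ran 60 min at RT after 10 min compound preincubation; data scaled to 57 uM ketoconazole as 100% inhibition.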

The target in test [16] is Glucocorticoid receptor (Homo sapiens) (UniProt P04150). Briefly: qHTS assay for small molecule agonists of glucocorticoid receptor signaling (AID 588532; active = well fitted curve in the direction sought with a large enough effect in the signal ratio, with a control signal flat; the % refers to the signal ratio;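 note: 100% = dexamethasone at 0.1 µM and 0% = DMSO only wells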). The following applies: HeLa MMTV-bla, beta-lactamase ratio, agonist, 18 h; stronger effect = higher value; percent of dexamethasone control, DMSO zero. In a few lines:
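MMTV-bla HeLa, beta-lactamase reporter; medium with 1% charcoal/dextran-stripped FBS; cpds up to 92 uM, 18 h, 37 C; CCF4 readout 460/530 nm; Hill fit → EC50, efficacy vs 0.1 uM dexamethasone = 100%.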

Test [17] can be described thus: qHTS assay for small molecule agonists of the antioxidant response element (ARE) signaling pathway (AID 651741; active = well fitted activation curve with a large enough effect in the signal ratio; the % refers to the signal ratio; note: potency is the fitted concentration of half-maximal effect). The essentials: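 Reporter: beta-lactamase under ARE, stably in HepG2. Exposure: 16 h, 37 C, compounds delivered in DMSO by pin tool after 5 h cell preincubation. Readout: FRET substrate fluorescence after 2 h at RT.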
Test [18] can be described thus: qHTS assay for small molecule activators of the p53 signaling pathway (AID 651743; active = well fitted activation curve with a large enough effect in the signal ratio, not every such curve was filed as active; the % refers to the signal ratio; note: potency is the fitted concentration of half-maximal effect; for activation: % of control where 0% means no effect). The following applies: HCT-116 p53RE-bla, beta-lactamase FRET ratio, 16 h; activation: stronger effect = higher value. The essentials:
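Agonist-mode quantitative HTS in HCT-116 cells carrying a p53-response-element beta-lactamase reporter; 16 h compound treatment at 37 C, then FRET substrate loading for 2 h at room temperature and fluorescence read.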

Test [19] concerns the target Tumor necrosis factor (Homo sapiens) (UniProt P01375). Briefly: qHTS assay to identify small molecules that stimulate Tumor Necrosis Factor-alpha (TNF-alpha) secretion (AID 651757; active = well fitted curve in the direction sought with a large enough effect in the signal ratio; the % refers to the signal ratio; note: 0% is about no effect). The essentials:
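Human monocytic THP-1 cells are plated, treated with compound and held at 37 C for 17 hrs. Labeled anti-TNF-alpha antibody mixture is then added; after 3 hr at room temperature, TR-FRET signal reports secreted TNF-alpha.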

Test [20] can be described thus: Cellular Toxicity (caspase-3) MRC-5 (AID 659).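 Note: 0% = DMSO basal and 100% = 10 µM staurosporine.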 The essentials: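 Apoptosis readout in MRC-5 cells: luciferase light generated after caspase 3/7 cleaves a peptide-aminoluciferin substrate, measured post 16 hr compound incubation at 37 °C.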

Chain of Thyroid hormone receptor beta (Homo sapiens) (P10828 whole entry, looked up): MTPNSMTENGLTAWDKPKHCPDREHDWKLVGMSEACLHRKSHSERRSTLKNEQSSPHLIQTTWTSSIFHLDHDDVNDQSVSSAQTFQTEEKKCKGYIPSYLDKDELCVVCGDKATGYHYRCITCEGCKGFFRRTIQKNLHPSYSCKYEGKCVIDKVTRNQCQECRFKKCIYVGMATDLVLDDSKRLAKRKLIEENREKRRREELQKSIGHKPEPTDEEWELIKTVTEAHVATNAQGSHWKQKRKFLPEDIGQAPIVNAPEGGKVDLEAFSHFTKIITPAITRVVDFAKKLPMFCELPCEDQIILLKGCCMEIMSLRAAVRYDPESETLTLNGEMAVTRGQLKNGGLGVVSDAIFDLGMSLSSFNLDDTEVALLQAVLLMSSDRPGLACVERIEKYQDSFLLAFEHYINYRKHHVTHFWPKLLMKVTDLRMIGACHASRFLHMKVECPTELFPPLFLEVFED
Chain of Vitamin D3 receptor (Homo sapiens) (P11473 whole entry, looked up): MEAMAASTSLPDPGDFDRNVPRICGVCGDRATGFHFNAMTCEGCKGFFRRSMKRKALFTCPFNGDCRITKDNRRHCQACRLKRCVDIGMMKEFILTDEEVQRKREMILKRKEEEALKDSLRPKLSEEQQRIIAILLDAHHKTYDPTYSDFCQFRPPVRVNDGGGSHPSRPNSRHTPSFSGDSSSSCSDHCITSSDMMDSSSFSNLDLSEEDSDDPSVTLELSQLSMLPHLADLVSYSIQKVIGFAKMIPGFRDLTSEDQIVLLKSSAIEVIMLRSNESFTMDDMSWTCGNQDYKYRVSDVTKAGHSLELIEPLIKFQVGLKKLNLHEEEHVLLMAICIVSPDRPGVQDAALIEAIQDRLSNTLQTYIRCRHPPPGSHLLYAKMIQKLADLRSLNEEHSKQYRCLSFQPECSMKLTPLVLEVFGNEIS
Chain of Glucocorticoid receptor (Homo sapiens) (P04150 whole entry, looked up): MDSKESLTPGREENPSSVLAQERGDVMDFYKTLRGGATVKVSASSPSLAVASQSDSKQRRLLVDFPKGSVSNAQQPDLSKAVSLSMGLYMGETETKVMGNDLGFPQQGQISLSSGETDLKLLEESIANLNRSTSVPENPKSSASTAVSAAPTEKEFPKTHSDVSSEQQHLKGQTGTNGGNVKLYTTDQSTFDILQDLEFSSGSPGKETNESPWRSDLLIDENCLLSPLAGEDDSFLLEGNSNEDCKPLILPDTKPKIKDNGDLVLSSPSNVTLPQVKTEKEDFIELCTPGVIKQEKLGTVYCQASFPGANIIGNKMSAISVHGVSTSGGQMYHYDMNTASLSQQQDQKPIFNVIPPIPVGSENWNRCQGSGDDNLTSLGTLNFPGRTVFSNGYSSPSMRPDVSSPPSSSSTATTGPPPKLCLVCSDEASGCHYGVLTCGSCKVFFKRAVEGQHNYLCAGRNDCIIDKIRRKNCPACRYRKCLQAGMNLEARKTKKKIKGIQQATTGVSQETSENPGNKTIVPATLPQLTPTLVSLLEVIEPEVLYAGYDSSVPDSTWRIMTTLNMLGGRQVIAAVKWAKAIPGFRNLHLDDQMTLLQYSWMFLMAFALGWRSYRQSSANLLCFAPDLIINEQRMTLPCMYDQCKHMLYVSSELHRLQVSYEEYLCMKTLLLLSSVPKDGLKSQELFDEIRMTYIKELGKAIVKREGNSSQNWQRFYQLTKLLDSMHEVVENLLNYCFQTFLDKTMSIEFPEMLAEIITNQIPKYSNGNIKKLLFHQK
Chain of Voltage-gated inwardly rectifying potassium channel KCNH2 (Homo sapiens) (Q12809 whole entry, looked up): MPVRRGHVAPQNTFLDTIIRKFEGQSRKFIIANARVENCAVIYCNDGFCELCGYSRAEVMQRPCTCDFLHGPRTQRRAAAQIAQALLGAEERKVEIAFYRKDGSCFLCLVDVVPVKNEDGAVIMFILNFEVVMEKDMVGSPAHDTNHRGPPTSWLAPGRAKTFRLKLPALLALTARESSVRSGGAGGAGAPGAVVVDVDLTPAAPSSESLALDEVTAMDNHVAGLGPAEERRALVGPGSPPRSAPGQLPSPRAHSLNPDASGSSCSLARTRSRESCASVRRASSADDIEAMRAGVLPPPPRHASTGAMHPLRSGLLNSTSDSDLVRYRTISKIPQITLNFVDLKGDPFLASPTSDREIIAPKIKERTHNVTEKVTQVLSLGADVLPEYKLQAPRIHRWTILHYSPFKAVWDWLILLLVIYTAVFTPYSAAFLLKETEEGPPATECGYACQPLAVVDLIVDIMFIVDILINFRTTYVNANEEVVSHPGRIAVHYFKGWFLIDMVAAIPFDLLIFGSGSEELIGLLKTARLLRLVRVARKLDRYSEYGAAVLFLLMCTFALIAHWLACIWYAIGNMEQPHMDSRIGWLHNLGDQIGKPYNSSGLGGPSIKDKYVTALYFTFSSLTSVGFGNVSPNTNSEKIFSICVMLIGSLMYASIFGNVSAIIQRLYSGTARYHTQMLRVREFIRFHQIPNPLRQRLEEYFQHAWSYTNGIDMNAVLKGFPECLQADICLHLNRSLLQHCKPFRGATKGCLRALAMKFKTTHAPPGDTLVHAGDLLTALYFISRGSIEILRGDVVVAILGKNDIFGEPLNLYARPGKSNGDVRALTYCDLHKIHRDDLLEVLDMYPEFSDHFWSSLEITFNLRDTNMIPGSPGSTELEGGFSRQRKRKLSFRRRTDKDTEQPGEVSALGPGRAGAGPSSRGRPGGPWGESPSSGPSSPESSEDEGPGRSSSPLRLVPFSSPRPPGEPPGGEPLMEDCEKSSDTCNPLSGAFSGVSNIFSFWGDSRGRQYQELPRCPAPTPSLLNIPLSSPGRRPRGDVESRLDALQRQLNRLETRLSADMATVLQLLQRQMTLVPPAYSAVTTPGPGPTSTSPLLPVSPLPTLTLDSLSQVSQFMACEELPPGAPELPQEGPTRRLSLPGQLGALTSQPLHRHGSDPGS
Chain of Tumor necrosis factor (Homo sapiens) (P01375 whole entry, looked up): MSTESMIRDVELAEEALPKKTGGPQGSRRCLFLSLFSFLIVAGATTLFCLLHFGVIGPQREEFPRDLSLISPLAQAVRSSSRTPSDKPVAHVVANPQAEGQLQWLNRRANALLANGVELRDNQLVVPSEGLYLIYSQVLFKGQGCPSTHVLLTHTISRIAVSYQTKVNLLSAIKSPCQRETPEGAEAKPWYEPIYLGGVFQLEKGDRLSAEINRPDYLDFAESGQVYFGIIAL
Chain of Nuclear receptor ROR-gamma (Homo sapiens) (P51449 whole entry, looked up): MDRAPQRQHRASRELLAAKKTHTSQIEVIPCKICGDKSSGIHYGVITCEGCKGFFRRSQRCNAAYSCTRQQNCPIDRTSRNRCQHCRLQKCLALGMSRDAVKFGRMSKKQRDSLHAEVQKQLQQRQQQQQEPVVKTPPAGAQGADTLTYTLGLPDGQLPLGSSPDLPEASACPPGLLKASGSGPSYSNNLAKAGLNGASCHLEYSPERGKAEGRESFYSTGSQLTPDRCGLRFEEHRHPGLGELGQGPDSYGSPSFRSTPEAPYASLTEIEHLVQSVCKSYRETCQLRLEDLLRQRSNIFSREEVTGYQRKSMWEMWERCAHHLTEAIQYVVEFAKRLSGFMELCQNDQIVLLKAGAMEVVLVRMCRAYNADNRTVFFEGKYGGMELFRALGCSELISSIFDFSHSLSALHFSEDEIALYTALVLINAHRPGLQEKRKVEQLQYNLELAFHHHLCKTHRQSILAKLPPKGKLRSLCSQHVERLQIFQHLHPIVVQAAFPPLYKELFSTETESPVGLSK
Chain of Cytochrome P450 3A4 (Homo sapiens) (P08684 whole entry, looked up): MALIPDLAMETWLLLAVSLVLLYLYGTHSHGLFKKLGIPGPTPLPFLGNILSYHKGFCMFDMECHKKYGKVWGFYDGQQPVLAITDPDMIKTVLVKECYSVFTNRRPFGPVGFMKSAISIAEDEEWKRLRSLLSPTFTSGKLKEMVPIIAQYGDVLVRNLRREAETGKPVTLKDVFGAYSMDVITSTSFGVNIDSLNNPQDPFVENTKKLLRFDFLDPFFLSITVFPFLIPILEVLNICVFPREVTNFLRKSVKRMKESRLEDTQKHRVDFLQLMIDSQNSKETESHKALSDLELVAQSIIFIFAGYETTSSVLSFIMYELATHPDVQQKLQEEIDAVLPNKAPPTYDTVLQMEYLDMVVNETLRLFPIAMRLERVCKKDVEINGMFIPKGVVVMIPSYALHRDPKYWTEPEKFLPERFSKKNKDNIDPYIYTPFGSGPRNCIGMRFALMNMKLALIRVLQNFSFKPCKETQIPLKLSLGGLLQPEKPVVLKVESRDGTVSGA

For `O=Nc1ccc(Nc2ccccc2)cc1`, the Potency is 3.86 µM (active) in [1], 30.8 µM (active) in test [2], 31.6 µM (active) in test [3] and 2.51 µM (active) in [4]. For the same compound, the Potency result in [5], in test [6] and in [8] was “inactive” in each case. Also, the activation in [7] is -1.21% (inactive) and -2.86% (inactive).
In the case of `Cc1cc(-c2ccc(N=Nc3cc(S(=O)(=O)O)c4ccccc4c3N)c(C)c2)ccc1N=Nc1cc(S(=O)(=O)O)c2ccccc2c1N`, the Potency in [4] was 31.6 µM (active). Moreover, the Potency result in test [9], in [10], in test [11], in [5], in test [6] and in test [12] was “inactive” each time. Further, the Potency result in [13] was “inactive”. Also, the result in [14] was inactive.
As for `O=[N+]([O-])c1cc(Cl)c(Cl)c(Cl)c1Cl`, the Potency in test [3] is 7.94 µM (active); in test [4], 31.6 µM (active); in test [17], 29.8 µM (active); in [12] it was 33.5 µM (active). Moreover, the Potency entry in test [9], in [15], in test [10], in test [11], in test [5] and in [6] was “inactive” throughout. Besides, the Potency result in [8] and in test [19] was “inactive” in each case. The activation was 0.473% (inactive) in [16], 0.035% (inactive) in [18] and -0.62% (inactive) in test [7]. In addition, the call in test [14] was inactive.
With `CCCCC(CC)COP(=O)(OCC(CC)CCCC)OCC(CC)CCCC` (configuration not stated), the Potency entry in [4], in test [9], in test [10], in [11], in test [5] and in [6] was “inactive” in each case. The Potency entry in test [8], in test [19], in test [12] and in [13] was “inactive” throughout. In addition, the outcome in test [20] and in test [14] was inactive. Besides, the activation in [16] was -3.34% (inactive); in [18] it was -6.02% (inactive); in [7] it was -0.649% (inactive).
For `C=CC(=O)OCCCCCCOC(=O)C=C`, the Potency in [1] was 21.1 µM (active); in test [3], 7.94 µM (active); in [10] it was 31.6 µM (active) and inactive; in test [17], 29.8 µM (active); in [18], 70.8 µM (active). Moreover, the viability change, negative = cytotoxic in test [4] is -98.1% (active). Moreover, the outcome in test [20] and in test [14] was inactive. Also, the activation in test [16] was -0.42% (inactive) and -1.5% (inactive); in test [18], -3.66% (inactive). Moreover, the Potency result in [11], in test [5], in test [6], in test [8] and in test [19] was “inactive” in each case.
Regarding `Nc1ccccc1O`, the Potency was > 92 µM (inactive) in test [2], 13.3 µM (active) in [17] and 15 µM (active) in test [8]. Also, the activity change, negative = cytotoxicity in [3] is -130% (active). Moreover, the Potency result in test [9], in test [15], in [10], in test [11], in test [5] and in test [6] was “inactive” throughout. Further, in test [13], the Potency result was “inactive”. Further, in [20], the compound was called inactive. For the same compound, the activation in test [16] was 7.62% (inactive); in [18], 17.3% (inactive).
For the compound `CC(C)(C)C(=O)C1C(=O)c2ccccc2C1=O`, the Potency in test [3] was 12.6 µM (active). Moreover, the Potency entry in test [9], in test [15], in test [10], in test [11], in [6] and in [8] was “inactive” each time. In addition, the activation in test [16] was -3.45% (inactive); in test [18] it was 12% (inactive); in test [7], 1.49% (inactive).

Values taken from PubChem BioAssay (NCATS).
